Assay results as given in PubChem BioAssay (Tox21).
A number with no mark means an inactive call. Results filed as inconclusive are left out. A call without a number means that no potency is given here. Activity calls are given as the source filed them. Calls come from the whole dose curve; as a rule, active = well fitted curve in the direction sought with a large enough effect in the repeat runs; inconclusive = weak or mixed curves; inactive = no such curve, though single readings can be large; an effect the other way counts as inactive or inconclusive.

Legend:
[1] = qHTS RealTime-Glo MT Cell Viability Assay in HepG2 cells - 8 hour (AID 1224873); note: nearly all actives have a fitted effect of over 55% in size
Method in brief: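 Real-time viability: cells seeded at 600 per well together with NanoLuc and cell-permeant prosubstrate, compounds added after 5 h incubation. Luminescence tracked at 0, 8, 16, 24, 32 and 40 h of exposure.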

[2] = qHTS RealTime-Glo MT Cell Viability Assay in HEK293 cells - 40 hour (AID 1224874); conditions: RealTime-Glo luminescence; max response: stronger effect = lower value; note: nearly all actives have a fitted effect of over 50% in size; note: potency is the fitted concentration of half-maximal effect
Method in brief: (§1)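 HEK293 + NanoLuc + prosubstrate, 600 cells/well; 5 h, 37 C/5% CO2; compound 23 nL in DMSO by pintool; 37 C; luminescence read at 0, 8, 16, 24, 32 and 40 h time points.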

[3] = A CellTox Green Cytotoxicity Assay to monitor cytotoxicity in HEK293 cells - 24 hour (AID 1224875); note: nearly all actives have a fitted effect of over 45% in size; note: potency is the fitted concentration of half-maximal effect; for activity change: series mostly up to about 77 µM
Method in brief: (§2)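 Tox21 screen in HEK293: membrane-impermeant cyanine dye fluoresces on binding dead-cell DNA; compound pinned 5 h post-seeding, plates held at 37 C, signal read repeatedly through 40 h.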

[4] = A CellTox Green Cytotoxicity Assay to monitor cytotoxicity in HepG2 cells - 16 hour (AID 1224876); note: nearly all actives have a fitted effect of over 45% in size; note: potency is the fitted concentration of half-maximal effect
Method in brief: (§3)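 Measurements at 0, 8, 16, 24, 32 and 40 h of treatment captured CellTox Green fluorescence in HepG2 cells that had been co-plated with reagent and preincubated 5 h at 37 C/5% CO2.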

[5] = qHTS RealTime-Glo MT Cell Viability Assay in HepG2 cells - 32 hour (AID 1224877); note: nearly all actives have a fitted effect of over 55% in size
Method in brief: (§4)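 qHTS, HepG2, 600 cells/well, RealTime-Glo (NanoLuc + prosubstrate) added with cells; 5 h preincubation; DMSO compound addition; 37 C; luminescence at 0/8/16/24/32/40 h.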

[6] = A CellTox Green Cytotoxicity Assay to monitor cytotoxicity in HepG2 cells - 24 hour (AID 1224878); note: nearly all actives have a fitted effect of over 45% in size; note: potency is the fitted concentration of half-maximal effect
Method in brief: as §3

[7] = A CellTox Green Cytotoxicity Assay to monitor cytotoxicity in HepG2 cells - 40 hour (AID 1224879); note: nearly all actives have a fitted effect of over 40% in size; note: potency is the fitted concentration of half-maximal effect
Method in brief: as §3

[8] = qHTS RealTime-Glo MT Cell Viability Assay in HEK293 cells - 0 hour (AID 1224880); note: nearly all actives have a fitted effect of over 45% in size; note: potency is the fitted concentration of half-maximal effect; for activity change, negative = cytotoxicity: top concentration of the series differs between compounds
Method in brief: as §1

[9] = A CellTox Green Cytotoxicity Assay to monitor cytotoxicity in HEK293 cells - 32 hour (AID 1224881); note: nearly all actives have a fitted effect of over 40% in size; note: potency is the fitted concentration of half-maximal effect
Method in brief: as §2

[10] = A CellTox Green Cytotoxicity Assay to monitor cytotoxicity in HepG2 cells - 0 hour (AID 1224882); note: nearly all actives have a fitted effect of over 35% in size; note: potency is the fitted concentration of half-maximal effect
Method in brief: as §3

[11] = A CellTox Green Cytotoxicity Assay to monitor cytotoxicity in HepG2 cells - 32 hour (AID 1224883); note: nearly all actives have a fitted effect of over 50% in size; note: potency is the fitted concentration of half-maximal effect
Method in brief: as §3

[12] = A CellTox Green Cytotoxicity Assay to monitor cytotoxicity in HEK293 cells - 8 hour (AID 1224884); note: nearly all actives have a fitted effect of over 35% in size; note: potency is the fitted concentration of half-maximal effect
Method in brief: as §2

[13] = qHTS RealTime-Glo MT Cell Viability Assay in HepG2 cells - 16 hour (AID 1224885); note: nearly all actives have a fitted effect of over 50% in size
Method in brief: as §4

[14] = A CellTox Green Cytotoxicity Assay to monitor cytotoxicity in HEK293 cells - 16 hour (AID 1224888); note: nearly all actives have a fitted effect of over 35% in size; note: potency is the fitted concentration of half-maximal effect
Method in brief: as §2

[15] = qHTS RealTime-Glo MT Cell Viability Assay in HepG2 cells - 0 hour (AID 1224889); note: nearly all actives have a fitted effect of over 50% in size
Method in brief: as §4

[16] = A CellTox Green Cytotoxicity Assay to monitor cytotoxicity in HepG2 cells - 8 hour (AID 1224890); note: nearly all actives have a fitted effect of over 45% in size; note: potency is the fitted concentration of half-maximal effect
Method in brief: as §3

[17] = qHTS assay to identify small molecule antagonists of the estrogen receptor alpha (ER-alpha) signaling pathway using the BG1 cell line in the presence of 0.1 nM 17-beta-estradiol - cell viability counter screen (AID 1259241); note: nearly all actives have a fitted effect of over 40% in size
Method in brief: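 Cells were plated and left 24 hr, compounds in DMSO were pinned in, 17beta-estradiol was added to 0.1 nM final, and after 22 hr CellTiter-Fluor reagent was added for 30 min before fluorescence was read.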

[18] = qHTS RealTime-Glo MT Cell Viability Assay in HEK293 cells - 8 hour (AID 1224887)
Method in brief: as §1

[19] = qHTS RealTime-Glo MT Cell Viability Assay in HEK293 cells - 24 hour (AID 1224886)
Method in brief: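 Assay medium contained NanoLuc luciferase plus cell-permeant prosubstrate, added with HEK293 cells at 600 cells/well. After 5 h at 37 C/5% CO2 compounds were added; plates stayed at 37 C for 40 h with serial luminescence reads.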

With `COC(=O)Nc1nc2ccc(C(=O)c3ccccc3)cc2[nH]1` the Potency [1] was “inactive”, the Potency [2] was 0.477 µM (active) and the Potency [3] was “inactive”. The Potency [4] was “inactive”, the Potency [5] was “inactive” and the Potency [6] was “inactive”. The Potency [7] was 0.268 µM (active), the Potency [8] was “inactive” and the Potency [9] was “inactive”. The Potency [10] was “inactive”, the Potency [11] was “inactive” and the Potency [12] was “inactive”. For the same molecule, the Potency [13] was “inactive”, the Potency [14] was “inactive” and the Potency [15] was “inactive”. The Potency [16] was “inactive”.

With `Cc1c2ccccc2c(C)c2c1ccc1ccccc12` the Potency [1] was “inactive”, the Potency [4] was “inactive” and the Potency [6] was “inactive”. For the same molecule, the Potency [7] was “inactive”, the Potency [9] was 43.6 µM (active) and the Potency [10] was “inactive”. For the same molecule, the Potency [11] was “inactive”, the Potency [12] was “inactive” and the Potency [13] was “inactive”. For the same molecule, the Potency [14] was “inactive”, the Potency [16] was “inactive” and the Potency [17] was “inactive”.

With `Cc1cc(-c2ccc(N=Nc3cc(S(=O)(=O)O)c4ccccc4c3N)c(C)c2)ccc1N=Nc1cc(S(=O)(=O)O)c2ccccc2c1N` the Potency [2] was 2.2 µM (active), the Potency [4] was “inactive” and the Potency [5] was “inactive”. The Potency [6] was “inactive”, the Potency [7] was “inactive” and the Potency [8] was “inactive”. The Potency [10] was “inactive”, the Potency [11] was “inactive” and the Potency [12] was “inactive”. For the same molecule, the Potency [13] was “inactive”, the Potency [18] was “inactive” and the Potency [14] was “inactive”. For the same molecule, the Potency [16] was “inactive” and the Potency [17] was “inactive”.

With `CC(C)Cn1cnc2c(N)nc3ccccc3c21` the viability change, negative = cytotoxic [1] was -0.187% [at 15.8 µM], the activity change [3] was 3.75% [at 15.8 µM, stronger effect = higher value] and the cytotoxicity increase [4] was -13.4% [at 15.8 µM]. For the same molecule, the activity change, negative = cytotoxic [5] was -0.3% [at 15.8 µM], the cytotoxicity [6] was -13.9% [at 15.8 µM] and the cytotoxicity increase [7] was -14.5% [at 15.8 µM]. The cytotoxicity increase [9] was 3.99% [at 15.8 µM], the cytotoxicity [10] was -9.84% [at 15.8 µM] and the cytotoxicity increase [11] was -12% [at 15.8 µM]. For the same molecule, the cytotoxicity increase [12] was 2.79% [at 15.8 µM], the activity change, negative = cytotoxic [13] was 0.56% [at 15.8 µM] and the activity change, negative = cytotoxicity [15] was 12.8% [at 15.8 µM]. The cytotoxicity increase [16] was -11.4% [at 15.8 µM] and the activity change, negative = cytotoxicity [17] was 3.02% [at 19 µM].

For `CNC(=O)c1ccccc1Sc1ccc2c(/C=C/c3ccccn3)n[nH]c2c1`, the Potency [2] was 8.49 µM (active), the Potency [4] was “inactive” and the Potency [5] was “inactive”. For the same molecule, the Potency [6] was “inactive”, the Potency [7] was “inactive” and the Potency [9] was “inactive”. For the same molecule, the Potency [10] was “inactive”, the Potency [11] was “inactive” and the Potency [12] was “inactive”. For the same molecule, the Potency [19] was 7.56 µM (active), the Potency [14] was “inactive” and the Potency [16] was “inactive”. The Potency [17] was “inactive”.

In the case of `C[Si](Cl)(c1ccccc1)c1ccccc1`, the Potency [4] is reported as “inactive”, the Potency [5] is reported as “inactive” and the Potency [6] is reported as “inactive”. For the same molecule, the Potency [7] was “inactive”, the Potency [10] was “inactive” and the Potency [11] was “inactive”. The Potency [12] was “inactive”, the Potency [13] was “inactive” and the Potency [14] was “inactive”. The Potency [16] was “inactive” and the Potency [17] was “inactive”.

For `CC[N+](CC)(CC)CCOC(=O)C(C1CCCC1)C1CCCC1`, the Potency [3] was “inactive”, the Potency [4] was “inactive” and the Potency [6] was “inactive”. For the same molecule, the Potency [7] was “inactive”, the Potency [8] was “inactive” and the Potency [9] was “inactive”. The Potency [10] was “inactive”, the Potency [11] was “inactive” and the Potency [12] was “inactive”. For the same molecule, the Potency [13] was “inactive”, the Potency [18] was “inactive” and the Potency [15] was “inactive”. For the same molecule, the Potency [16] was “inactive”.

In the case of `CCC(C)n1ncn(-c2ccc(N3CCN(c4ccc(OC[C@H]5CO[C@](Cn6cncn6)(c6ccc(Cl)cc6Cl)O5)cc4)CC3)cc2)c1=O` (some centres undefined), the Potency [1] is reported as “inactive”, the Potency [3] is reported as “inactive” and the Potency [4] is reported as “inactive”. The Potency [6] was “inactive”, the Potency [7] was “inactive” and the Potency [8] was “inactive”. The Potency [9] was “inactive”, the Potency [10] was “inactive” and the Potency [11] was “inactive”. For the same molecule, the Potency [14] was “inactive”, the Potency [15] was “inactive” and the Potency [16] was “inactive”. The Potency [17] was “inactive”.

With `O=C1OC2(c3ccc(O)cc3Oc3cc(O)ccc32)c2ccc(N=C=S)cc21` the Potency [3] was 17.7 µM (active), the Potency [4] was 15.8 µM (active) and the Potency [6] was 15.8 µM (active). For the same molecule, the Potency [7] was 15.8 µM (active), the Potency [8] was 44.4 µM (active) and the Potency [9] was 17.7 µM (active). The Potency [10] was 15.8 µM (active), the Potency [11] was 15.8 µM (active) and the Potency [12] was 15.8 µM (active). The Potency [14] was 12.5 µM (active) and the Potency [16] was 15.8 µM (active).

In the case of `Cc1ccc(O)c(O)c1`, the Potency [1] is reported as “inactive”, the Potency [4] is reported as “inactive” and the Potency [5] is reported as “inactive”. The Potency [6] was “inactive”, the Potency [8] was “inactive” and the Potency [10] was “inactive”. For the same molecule, the Potency [11] was “inactive”, the Potency [13] was “inactive” and the Potency [15] was “inactive”. The Potency [16] was “inactive”.

For `C#C[C@]1(OC(C)=O)CC[C@H]2[C@@H]3CCC4=C[C@@H](OC(C)=O)CC[C@@H]4[C@H]3CC[C@@]21C`, the Potency [2] was 21.3 µM (active), the Potency [4] was “inactive” and the Potency [6] was “inactive”. For the same molecule, the Potency [7] was “inactive”, the Potency [10] was “inactive” and the Potency [11] was “inactive”. The Potency [12] was “inactive”, the Potency [13] was “inactive” and the Potency [19] was 21.3 µM (active). For the same molecule, the Potency [14] was “inactive”, the Potency [16] was “inactive” and the Potency [17] was “inactive”.

With `COCCOc1cc2cc(C(=O)NC3CCN(C(C)C)CC3)n(CC(=O)Nc3ccc(Cl)cn3)c2cn1` the Potency [1] was “inactive”, the max response [2] was -25.3% and the Potency [3] was “inactive”. The Potency [4] was “inactive”, the Potency [5] was “inactive” and the Potency [6] was “inactive”. The Potency [7] was “inactive”, the Potency [8] was “inactive” and the Potency [9] was “inactive”. For the same molecule, the Potency [10] was “inactive”, the Potency [11] was “inactive” and the Potency [12] was “inactive”. The Potency [13] was “inactive”, the Potency [14] was “inactive” and the Potency [15] was “inactive”. For the same molecule, the Potency [16] was “inactive” and the Potency [17] was “inactive”.

For `CC(C)=CCC1=C(O)c2ccccc2C(=O)C1=O`, the Potency [1] was “inactive”, the Potency [2] was 24.4 µM (active) and the Potency [3] was “inactive”. The Potency [4] was “inactive”, the Potency [6] was “inactive” and the Potency [7] was “inactive”. The Potency [10] was “inactive”, the Potency [11] was “inactive” and the Potency [12] was “inactive”. For the same molecule, the Potency [13] was “inactive”, the Potency [14] was “inactive” and the Potency [15] was “inactive”. The Potency [16] was “inactive”.
